The results in this text go back to PubChem BioAssay (EPA / NIEHS).

Structures are written as SMILES. Records with an inconclusive call do not appear. Active and inactive are the calls of the source. Rule for the calls, unless noted: active = hit-call score of the fitted dose curve at least 0.9, where 1 is the maximum; inactive = score below 0.9.

One may read the AC50 as the concentration giving half of the maximal activity seen.

Assay [1] is described as follows: BSK_3C_Vis: BioMAP Diversity Plus: 3C Assay for Morphology Visualization (AID 2283025).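 Note: fitted both ways so gain or loss versus DMSO counts.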 As to conditions: primary human endothelial cells (HUVEC). An outline of the steps:
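Human umbilical vein endothelial cell morphology was inspected by light microscopy 24 h after chemical dosing; scored bidirectionally relative to DMSO.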

Read-out in assay [2]: Transforming growth factor beta 1 (TGFb1), TGFB1 (gene 7040)
Kind of assay: BSK_BE3C_TGFb1: BioMAP Diversity Plus: BE3C Assay for Transforming growth factor beta 1 (TGFb1) Biomarker Activity (AID 2283036). Conditions: primary human bronchial epithelial cells; actives raise or lower the signal. In short, it runs like this:
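Primary human bronchial epithelial cells dosed with chemical; TGF-b1 measured by ELISA 24 h after dosing. Bidirectional curve fitting against DMSO negative control; SRB total-protein staining in parallel cultures gauged cytotoxicity.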

Assay [3] can be described thus: BSK_CASM3C_SRB: Viability Assessment in the BioMAP Diversity Plus: CASM3C Assay (AID 2283050). As to conditions: primary human coronary artery smooth muscle cells.
Read-out in assay [4]: Transforming growth factor beta 1 (TGFb1), TGFB1 (gene 7040)
Kind of assay: BSK_KF3CT_TGFb1: BioMAP Diversity Plus: KF3CT Assay for Transforming growth factor beta 1 (TGFb1) Biomarker Activity (AID 2283072). Conditions: primary human keratinocytes with fibroblasts; actives raise or lower the signal. An outline of the steps: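 Human keratinocyte/foreskin fibroblast co-culture; TGF-b1 measured by ELISA 24 h after dosing, fitted bidirectionally versus DMSO. Cytotoxicity checked in parallel cultures by total protein (SRB staining, 560 nm).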

Read-out in assay [5]: CD40, CD40 (gene 958)
Kind of assay: BSK_LPS_CD40: BioMAP Diversity Plus: LPS Assay for CD40 Biomarker Activity (AID 2283076). As to conditions: primary human HUVEC with PBMC; actives raise or lower the signal. An outline of the steps:
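In the LPS system of human endothelial cells with peripheral blood mononuclear cells, CD40 levels were read by ELISA 24 h post-treatment. Signal changes in either direction were fitted against the DMSO baseline, with parallel SRB protein staining.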

Read-out in assay [6]: Interleukin-1 alpha (IL1a), IL1A (gene 3552)
Kind of assay: BSK_LPS_IL1a: BioMAP Diversity Plus: LPS Assay for Interleukin-1 alpha (IL1a) Biomarker Activity (AID 2283080). Conditions: primary human HUVEC with PBMC; actives raise or lower the signal. In short, it runs like this:
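Readout is IL-1a level by ELISA, 24 h post-dose, fitted as gain or loss relative to DMSO. System: LPS-activated human primary co-culture of vascular endothelium and peripheral blood mononuclear cells, with parallel SRB total-protein cytotoxicity.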

Read-out in assay [7]: Monocyte Chemoattractant Protein-1 (MCP1), CCL2 (gene 6347)
Kind of assay: BSK_LPS_MCP1: BioMAP Diversity Plus: LPS Assay for Monocyte Chemoattractant Protein-1 (MCP1) Biomarker Activity (AID 2283081). Conditions: primary human HUVEC with PBMC; actives raise or lower the signal. In short, it runs like this: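 Secreted MCP-1 read by ELISA at 24 h post-dosing in an LPS-activated co-culture of endothelial cells with peripheral blood mononuclear cells. Fits run in both directions, DMSO as baseline; parallel SRB staining tracks overt cytotoxicity.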

Assay [8] can be described thus: BSK_LPS_PGE2: BioMAP Diversity Plus: LPS Assay for Prostaglandin E2 (PGE2) Biomarker Activity (AID 2283082). Conditions: primary human HUVEC with PBMC; actives raise or lower the signal. An outline of the steps: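 HUVEC plus human PBMC co-culture stimulated with LPS; secreted PGE2 quantified by ELISA 24 h after chemical dosing. Activity fitted bidirectionally against DMSO baseline; parallel SRB staining (0.1% SRB after 10% TCA fixation, 560 nm) flags overt cytotoxicity.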

Read-out in assay [9]: Macrophage colony-stimulating factor (MCSF), CSF1 (gene 1435)
Kind of assay: BSK_LPS_MCSF: BioMAP Diversity Plus: LPS Assay for Macrophage colony-stimulating factor (MCSF) Biomarker Activity (AID 2283083). As to conditions: primary human HUVEC with PBMC; actives raise or lower the signal. An outline of the steps:
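Bidirectional fitting against DMSO was applied to M-CSF levels read by ELISA at 24 h post-dose. The system pairs human umbilical vein endothelium with peripheral blood mononuclear cells; parallel SRB staining tracked cytotoxicity.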

Read-out in assay [10]: Tissue Factor, F3 (gene 2152)
Kind of assay: BSK_LPS_TissueFactor: BioMAP Diversity Plus: LPS Assay for Tissue Factor Biomarker Activity (AID 2283084). Conditions: primary human HUVEC with PBMC; actives raise or lower the signal. An outline of the steps:
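Compound was added to an endothelial cell/PBMC co-culture, and after 24 h tissue factor (CD142) was read by ELISA. Gain or loss of signal was fitted against a DMSO baseline, and parallel SRB staining (560 nm) tracked overt cytotoxicity.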

Read-out in assay [11]: Vascular cell adhesion molecule 1 (VCAM1), VCAM1 (gene 7412)
Kind of assay: BSK_LPS_VCAM1: BioMAP Diversity Plus: LPS Assay for Vascular cell adhesion molecule 1 (VCAM1) Biomarker Activity (AID 2283086). As to conditions: primary human HUVEC with PBMC; actives raise or lower the signal. An outline of the steps: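 Human umbilical vein endothelial cells co-cultured with PBMC and stimulated with LPS; VCAM-1 measured by ELISA 24 h after dosing. Bidirectional curve fitting against DMSO baseline; cytotoxicity tracked in parallel by SRB total-protein staining.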

Read-out in the next assay: CD38, CD38 (gene 952)
Kind of assay: BSK_SAg_CD38: BioMAP Diversity Plus: SAg Assay for CD38 Biomarker Activity (AID 2283087). Conditions: primary human HUVEC with PBMC; actives raise or lower the signal. In short, it runs like this: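 Human HUVEC plus PBMC co-culture stimulated with superantigen; CD38 measured by ELISA 24 h after chemical dosing. Fluorescence read-out, bidirectional fit against DMSO; cytotoxicity tracked in parallel by SRB and Alamar Blue.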

Read-out in assay [12]: CD40, CD40 (gene 958)
Kind of assay: BSK_SAg_CD40: BioMAP Diversity Plus: SAg Assay for CD40 Biomarker Activity (AID 2283088). Conditions: primary human HUVEC with PBMC; actives raise or lower the signal. An outline of the steps:
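CD40 is measured by fluorescence ELISA in an endothelial/PBMC primary human co-culture at 24 h post-dose. Fitting is bidirectional, DMSO baseline. Parallel SRB staining (560 nm) flags cytotoxicity.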

Read-out in the next assay: CD69, CD69 (gene 969)
Kind of assay: BSK_SAg_CD69: BioMAP Diversity Plus: SAg Assay for CD69 Biomarker Activity (AID 2283089). As to conditions: primary human HUVEC with PBMC; actives raise or lower the signal. In short, it runs like this: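 HUVEC co-cultured with PBMC were dosed with chemical, and CD69 was measured by ELISA with fluorescence read-out 24 h later. Bidirectional curve fitting used DMSO as negative control and activity baseline.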

Read-out in assay [13]: Monocyte Chemoattractant Protein-1 (MCP1), CCL2 (gene 6347)
Kind of assay: BSK_SAg_MCP1: BioMAP Diversity Plus: SAg Assay for Monocyte Chemoattractant Protein-1 (MCP1) Biomarker Activity (AID 2283090). Conditions: primary human HUVEC with PBMC; actives raise or lower the signal. In short, it runs like this:
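MCP-1 levels in the endothelial–PBMC SAg co-culture were quantified by ELISA at 24 h post-dosing; both increases and decreases versus DMSO scored. Cytotoxicity monitored by SRB total protein in parallel cultures.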

Read-out in assay [14]: Monokine induced gamma interferon (MIG), CXCL9 (gene 4283)
Kind of assay: BSK_SAg_MIG: BioMAP Diversity Plus: SAg Assay for Monokine induced gamma interferon (MIG) Biomarker Activity (AID 2283092). Conditions: primary human HUVEC with PBMC; actives raise or lower the signal. An outline of the steps:
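HUVEC plus human PBMC co-culture, chemicals dosed and MIG (CXCL9) quantified by ELISA at 24 h. Bidirectional curve fitting against DMSO as negative control and baseline, so both gain and loss of signal count as activity.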

Assay [15] in a line: BSK_SAg_SRB: Viability Assessment in the BioMAP Diversity Plus: SAg Assay (AID 2283096).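 Note: cells read one day after compound addition; hits may be either gain or loss of signal compared with DMSO.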 Conditions: primary human HUVEC with PBMC. In short, it runs like this: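 Human umbilical vein endothelial cells co-cultured with PBMC, read 24 h after compound dosing. Total protein measured by sulforhodamine B staining (0.1% SRB after 10% TCA fixation, absorbance 560 nm); bidirectional fit versus DMSO baseline.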

Assay [16] in a line: BSK_BT_PBMCCytotoxicity: PBMC Cytotoxicity Assessment in the BioMAP Diversity Plus: BT Assay (AID 2284225).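 Note: PBMC viability measured by Alamar Blue dye reduction fluorescence.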 As to conditions: primary human B cells with PBMC. An outline of the steps: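 PBMC (75,000/well) pretreated with compound 1 h, then activated with SEB and TSST-1 (20 ng/mL each final), incubated 90 h; Alamar Blue added 6 h, fluorescence read at 546/580 nm. Fitted relative to DMSO.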

Read-out in assay [17]: Secreted IgG (sIgG), gene 3500
Kind of assay: BSK_BT_sIgG: BioMAP Diversity Plus: BT Assay for Secreted IgG (sIgG) Biomarker Activity (AID 2284226). As to conditions: primary human B cells with PBMC. An outline of the steps:
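Human B cell plus PBMC co-culture; secreted IgG measured by ELISA 24 h after chemical dosing. Response fitted in positive direction relative to DMSO baseline.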

Assay [18] addresses Estrogen receptor (Homo sapiens) (UniProt P03372). Kind of assay: ATG_ERa_TRANS: Attagene TRANS-FACTORIAL HepG2 Assay for human Estrogen Receptor alpha (ERa) (AID 2282970; active = hit-call score of the fitted dose curve at least 0.9, where 1 is the maximum). As to conditions: HepG2 Attagene TRANS ERa GAL4 reporter, mRNA. An outline of the steps: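 Cells: HepG2, transiently transfected. Construct: GAL4-UAS reporter units regulated by exogenous NR-Gal4 chimeras. Time: 24 h. Detection: reporter mRNA by RT-PCR, capillary electrophoresis, fluorescence. Baseline: DMSO, upward fitting.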

Estrogen receptor (Homo sapiens), sequence (P03372 whole entry, looked up, the tested form may be a part): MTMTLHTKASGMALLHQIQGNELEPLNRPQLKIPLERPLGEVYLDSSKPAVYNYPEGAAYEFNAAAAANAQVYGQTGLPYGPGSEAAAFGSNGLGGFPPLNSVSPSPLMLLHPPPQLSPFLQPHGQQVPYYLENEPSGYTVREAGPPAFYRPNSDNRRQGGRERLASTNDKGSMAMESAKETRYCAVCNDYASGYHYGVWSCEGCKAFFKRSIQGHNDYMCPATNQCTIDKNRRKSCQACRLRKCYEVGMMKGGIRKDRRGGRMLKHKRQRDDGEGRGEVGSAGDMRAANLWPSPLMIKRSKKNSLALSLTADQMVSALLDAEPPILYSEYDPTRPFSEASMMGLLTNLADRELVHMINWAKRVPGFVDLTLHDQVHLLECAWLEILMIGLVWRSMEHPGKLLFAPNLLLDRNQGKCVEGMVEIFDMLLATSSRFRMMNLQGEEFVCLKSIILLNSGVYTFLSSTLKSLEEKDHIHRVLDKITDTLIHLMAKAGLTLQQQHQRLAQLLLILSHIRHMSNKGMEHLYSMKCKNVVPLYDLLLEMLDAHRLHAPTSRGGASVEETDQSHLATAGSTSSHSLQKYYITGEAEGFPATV

For `Cc1cccnc1`, the outcome is “inactive” in assay [1]; “inactive” in [2]; “inactive” in assay [3]; “inactive” in assay [4]; “inactive” with CD40, CD40 (gene 958) [5]; “inactive” in [6]. Besides, the outcome is “inactive” in assay [7]; “inactive” in assay [8]; “inactive” in assay [9]; “inactive” in assay [10]; “inactive” in assay [11]; “inactive” in the assay with CD38, CD38 (gene 952). Moreover, the outcome was “inactive” in the assay with CD40, CD40 (gene 958) [12]; “inactive” with CD69, CD69 (gene 969); “inactive” in [13]; “inactive” in [14]; “inactive” in assay [15]; “inactive” in assay [16]. The outcome in assay [17] was inactive.

Consider `O=C1CCCCCCCCCCCCCC1`, for which, in assay [18], the AC50 was 26.5 µM (active).

As to `Oc1ccc(Cl)cc1C1CCCC1`, the AC50 in assay [18] was 4.12 µM (active).

On to `CCCC(=O)OC/C=C(\C)CCC=C(C)C`, for which, in assay [18], the call was inactive.

As to `CC(C)CC(=O)O`, the compound was classed as inactive in assay [18].

For the compound `O=[N+]([O-])c1ccc2nc[nH]c2c1`, the compound was classed as inactive in assay [18].

As to `c1cc[c]([Bi]([c]2ccccc2)[c]2ccccc2)cc1`, the AC50 in [18] was 4.16 µM (active).

Regarding `CCCCCCC(O)CCCCCCCCCCC(=O)OC` (stereo not drawn), the outcome was “inactive” in assay [1]; “inactive” in [2]; “inactive” in [3]; “inactive” in assay [4]; “inactive” with CD40, CD40 (gene 958) [5]; “inactive” in assay [6]. Moreover, the outcome in assay [7] is “inactive”; in assay [9], “inactive”; in [10] it was “inactive”; in [11], “inactive”; in the assay with CD38, CD38 (gene 952), “inactive”; with CD40, CD40 (gene 958) [12], “inactive”. Besides, the outcome in the assay with CD69, CD69 (gene 969) is “inactive”; in assay [13] it was “inactive”; in assay [14] it was “inactive”; in assay [15] it was “inactive”; in assay [16] it was “inactive”; in [17], “inactive”. Further, the AC50 in [8] is 1.73 µM (active).

On to `CCC(C)NC(N)=O` (stereo not drawn), for which the outcome in assay [18] was inactive.

With `c1ccc2c(c1)Oc1ccccc1S2`, the concentration at half-maximal activity (AC50) in [18] is 27.9 µM (active).

Regarding `COC(=O)/C=C\C(=O)OC`, the outcome was “inactive” in assay [1]; “inactive” in assay [2]; “inactive” in assay [3]; “inactive” in assay [4]; “inactive” in the assay with CD40, CD40 (gene 958) [5]; “inactive” in assay [6]. The outcome was “inactive” in [7]; “inactive” in assay [8]; “inactive” in assay [9]; “inactive” in assay [10]; “inactive” with CD38, CD38 (gene 952); “inactive” with CD40, CD40 (gene 958) [12]. For the same compound, the outcome is “inactive” with CD69, CD69 (gene 969); “inactive” in assay [13]; “inactive” in assay [14]; “inactive” in assay [15]; “inactive” in [16]. Also, the AC50 was 8.6 µM (active) in [11] and 20 µM (active) in [17].

As for `CCCc1c(OCCCCc2nn[nH]n2)ccc(C(C)=O)c1O`, the outcome in assay [18] was inactive.

For the compound `CCC(C)=NO`, the outcome in assay [1] is “inactive”; in [2] it was “inactive”; in assay [3], “inactive”; in assay [4], “inactive”; with CD40, CD40 (gene 958) [5], “inactive”; in assay [6] it was “inactive”. Moreover, the outcome in [7] is “inactive”; in [8] it was “inactive”; in [9], “inactive”; in assay [10], “inactive”; in [11] it was “inactive”; with CD38, CD38 (gene 952), “inactive”. Besides, the outcome in the assay with CD40, CD40 (gene 958) [12] is “inactive”; with CD69, CD69 (gene 969) it was “inactive”; in [13], “inactive”; in assay [14], “inactive”; in [15], “inactive”.
